Source: PubChem BioAssay AID1159580 (chemical genetic matrix, 2015)
Values joined by “and” are separate entries in the source; they are usually repeats but may differ in a detail not shown here. Equal values may be shown once. The whole screen tested about 5,500 compounds, of which about 2,000 (36%) were called active. Not shown: some 18% with an inconclusive outcome. Rule as the data show it: active = normalized growth mostly below about 0.91 (no sharp cut-off); inconclusive = no clear call, values can overlap the other calls; inactive = mostly above about 0.92. The list shows a part of the results.

Test: chemical genetic growth profiling, strain panel (AID 1159580);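 also: tested at 20 µM; growth read once vehicle control cultures reached saturation at 30 °C; 1 = growth at the plate median or of vehicle wells; lower values mean less growth of the strain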
Conditions: S. cerevisiae deletion strains, growth OD

Measured: normalized growth

ClC1=C(Cl)C2(Cl)C3C4C=CC(C4)C3C1(Cl)C2(Cl)Cl (configuration not stated)
inactive: locus YAL013W, strain DEP1, active compounds read low 0.989 | locus YAL021C, strain ccr4, active compounds read low 0.987 | locus YAL026C, strain drs2, active compounds read low 0.993 | locus YAL030W, strain snc1, active compounds read low 1 | locus YBL061C, strain skt5, active compounds read low 1.01 | locus YBR009C, strain hhf1, active compounds read low 0.992 | locus YBR021W, strain FUR4, active compounds read low 1 | locus YBR023C, strain chs3, active compounds read low 0.997 | locus YBR171W, strain sec66, active compounds read low 0.988 | locus YBR229C, strain ROT2, active compounds read low 0.997 | locus YBR231C, strain swc5, active compounds read low 1 | locus YBR279W, strain paf1, active compounds read low 1.01 | locus YCL011C, strain gbp2, active compounds read low 0.999 | locus YCL016C, strain dcc1, active compounds read low 0.999 | locus YCL029C, strain bik1, active compounds read low 0.972 | locus YCL061C, strain MRC1, active compounds read low 0.993 | locus YCL069W, strain vba3, active compounds read low 0.997 | locus YCR088W, strain abp1, active compounds read low 0.991 | locus YDL005C, strain med2, active compounds read low 0.999 | locus YDL035C, strain GPR1, active compounds read low 0.949 | locus YDL040C, strain nat1, active compounds read low 0.998 | locus YDL074C, strain BRE1, active compounds read low 0.969 | locus YDL101C, strain DUN1, active compounds read low 0.993 | locus YDL134C, strain PPH21, active compounds read low 0.992 | locus YDL185W, strain tfp1, active compounds read low 1 | locus YDL192W, strain arf1, active compounds read low 0.997 | locus YDR001C, strain nth1, active compounds read low 0.996 | locus YDR069C, strain doa4, active compounds read low 0.99 | locus YDR101C, strain arx1, active compounds read low 1 | locus YDR137W, strain rgp1, active compounds read low 0.956 | locus YDR150W, strain NUM1, active compounds read low 1 | locus YDR159W, strain sac3, active compounds read low 0.901 | locus YDR162C, strain NBP2, active compounds read low 1 | locus YDR195W, strain ref2 0.955 | locus YDR297W, strain sur2, active compounds read low 1 | locus YDR318W, strain mcm21, active compounds read low 0.981 | locus YDR334W, strain swr1, active compounds read low 0.993 | locus YDR335W, strain msn5, active compounds read low 1 | locus YDR388W, active compounds read low 0.985 | locus YDR392W, strain spt3, active compounds read low 1 | locus YDR502C, strain sam2, active compounds read low 0.994 | locus YEL003W, strain gim4, active compounds read low 1 | locus YEL037C, strain rad23, active compounds read low 1 | locus YEL061C, strain CIN8 (second series), active compounds read low 1 | locus YEL061C, strain CIN8, active compounds read low 1 | locus YER015W, strain faa2, active compounds read low 1 | locus YER016W, strain bim1, active compounds read low 0.994 | locus YER110C, active compounds read low 0.99 | locus YER111C, strain swi4, active compounds read low 1 | locus YER155C, strain BEM2 (second series), active compounds read low 0.998 | locus YER155C, strain BEM2, active compounds read low 0.978 | locus YER167W, strain BCK2, active compounds read low 0.977 | locus YFR010W, strain ubp6, active compounds read low 0.988 | locus YGL078C, strain dbp3, active compounds read low 1 | locus YGL086W, strain mad1, active compounds read low 0.967 | locus YGL167C, strain pmr1, active compounds read low 0.983 | locus YGL173C, strain kem1, active compounds read low 0.992 | locus YGL227W, strain vid30, active compounds read low 0.996 | locus YGL240W, strain doc1, active compounds read low 0.981 | locus YGL248W, strain PDE1, active compounds read low 0.997 | locus YGL253W, strain hxk2, active compounds read low 0.983 | locus YGR078C, strain PAC10, active compounds read low 1.01 | locus YGR135W, strain pre9, active compounds read low 0.982 | locus YGR229C, strain SMI1, active compounds read low 0.952 | locus YGR252W, strain gcn5, active compounds read low 0.961 | locus YHR013C, strain ard1, active compounds read low 1.08 | locus YHR027C, strain rpn1, active compounds read low 0.988 | locus YHR030C, strain SLT2, active compounds read low 1 and 0.976 | locus YHR079C, strain IRE1 (second series), active compounds read low 0.983 | locus YHR079C, strain IRE1, active compounds read low 0.979 | locus YHR094C, strain hxt1, active compounds read low 1 | locus YHR129C, strain ARP1, active compounds read low 1 | locus YHR142W, strain chs7, active compounds read low 1.01 | locus YHR200W, strain rpn10, active compounds read low 0.99 | locus YIL066C, strain RNR3, active compounds read low 0.941 | locus YIL073C, strain SPO22, active compounds read low 0.874 | locus YIL125W, strain kgd1, active compounds read low 1 | locus YIR030C, strain dcg1, active compounds read low 0.991 | locus YJL092W, strain hpr5, active compounds read low 0.992 | locus YJL095W, strain BCK1 (second series), active compounds read low 0.994 | locus YJL095W, strain BCK1, active compounds read low 1.01 and 1.03 | locus YJL115W, strain asf1, active compounds read low 0.989 | locus YJL134W, strain LCB3, active compounds read low 0.999 | locus YJL154C, strain vps35, active compounds read low 0.992 | locus YJL164C, strain tpk1, active compounds read low 0.981 | locus YJL166W, strain qcr8, active compounds read low 0.99 | locus YJL168C, strain set2, active compounds read low 0.991 | locus YJL187C, strain SWE1 (second series), active compounds read low 1 | locus YJL187C, strain SWE1, active compounds read low 1.01 | locus YJR043C, strain POL32, active compounds read low 0.981 | locus YJR066W, strain TOR1, active compounds read low 0.975
active: locus YJL129C, strain trk1, active compounds read low 0.85
